Assay: caspase-8 TRAIL sensitization, hit retest, confirmation, cell-based, NB7+caspase-8, with/without TRAIL, luminescence panel (AID 651596)
Conditions: NB7 neuroblastoma + caspase-8, without TRAIL, luminescence viability, without TRAIL, mean of runs, at 10 µM

SMILES	activity
Cc1ccc(CSc2nnc(-c3cccnc3)o2)cc1	45.6%
CC(C)CC(N)c1csc(NC(=O)c2cc(C(C)(C)C)nn2Cc2ccccc2)n1 (stereo not given)	92.4%
O=C(CN(Cc1ccccc1)C(=O)CCl)c1cccc(Br)c1	93.5%
CCC(C(=O)O/N=C(\N)c1ccccc1)c1ccccc1 (stereo not given)	81.6%
CC1(C)N=C(N)N=C(N)N1c1cccc(C#N)c1	86.1%
Cn1c(-c2ccccc2F)cc2onc(-c3ccccc3)c2c1=O	65.1%
CCS(=O)(=O)c1ncc(Cl)c(C(=O)Nc2ccc(C)cc2)n1	86.8%
COC(=O)c1ccc(NC(=O)C(=O)c2cccn2C)cc1	51.2%
COc1ccccc1N1CCN(c2ccc3ccccc3n2)CC1	24.1%
Cc1cc(C(=O)CSc2nnc(N)s2)c(C)n1Cc1cccs1	77.5%
CCOc1ccc(OCC(=O)Nc2cccc(S(=O)(=O)NC3=NCCC3)c2)cc1	64.6%
Nc1cc2sc(-c3ccc(C(=O)O)cc3)nc2cc1Cl	42.5%
Cc1ccc(N=Cc2c(C)[nH]n(-c3nc4ccccc4[nH]3)c2=O)cc1	88.8%
COc1ccccc1-c1nnc(-c2ccc(C)cc2)o1	43.5%
Cc1ccc(C(=O)N/N=C\c2ccc[nH]2)cc1[N+](=O)[O-]	79.4%
O=C(N/N=C/c1ccc([N+](=O)[O-])o1)c1cc(-c2ccc(-c3ccccc3)cc2)nc2ccccc12	89.3%
COc1ccc(CC(N)c2csc(NC(=O)c3cc(C(C)(C)C)nn3Cc3ccccc3)n2)cc1 (stereo not given)	90.5%
CCOC(=O)c1nn(-c2ccc3c(c2)OCCO3)cc1O	57%
Clc1ccc(CSc2nc3ccncc3[nH]2)cc1	96.1%
N/C(Cc1ccc(Cl)c(Cl)c1)=N\OC(=O)c1cccs1	39.5%
